In the library only some 9.2% were active in any assay of this set; here they are far more common.
NPC1 prom act – NPC1 promoter activation; Huh7 NPC1 promoter luciferase reporter, 24 h; Potency, µM (highest dose often 9.22 µM), inactives show top-dose activation, most hits filed as activators; 2.4% of 320,000 active; AID 485313; also: % of control where 0% means no effect; nearly all actives have a fitted effect of over 60% in size
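Huh7 reporter cells (NPC1 promoter driving luciferase) are dosed with compound for 24 h at 37 °C, 5% CO2; luciferase detection reagent is then added and luminescence measured after 10 min at ambient temperature.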
Rab9 promoter act – activates the Rab9 promoter. Potency, µM (highest dose often 9.22 µM), for the others: at the top dose activation, negative = inhibition, actives largely listed as activators. AID 485297. 2.8% of 320,000 active. Huh7 Rab9 promoter-luciferase reporter, luminescence, 24 h; also: % of control where 0% means no effect; nearly all actives have a fitted effect of over 60% in size
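Quantitative HTS format; Huh7 Rab9-luciferase reporter cells (1500/well) receive compound 2 h post-plating, incubate 24 h at 37 °C, then get luciferase reagent for 10 min before luminescence reading.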
SMN2 splice up – enhancers of SMN2 splice variant expression | HEK293 SMN2-luciferase splicing reporter, luminescence, 30-36 h | Potency, µM (doses to about 46.1 µM), without a hit: top-dose activity change, positive = activation, hits mostly activators | 2.8% of 210,000 active | AID 1458; also: % of control where 0% means no effect; nearly all actives have a fitted effect of over 55% in size
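HEK293 cells carry an SMN2 minigene-luciferase reporter in which exon 7 inclusion puts luciferase in frame. Cells were seeded at 2000 cells/well, attached for 10-12 hours, then exposed to compounds for 30-36 hours at 37C before ONE-Glo luminescence.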
ELG1 repair inh – ELG1-dependent DNA repair inhibition; HEK293T ELG1-luciferase reporter, luminescence, 16 h; DNA damage induced by 5-fluorouridine; 2.3% of 330,000 active; Potency, µM (titrated, usually from 46.1 µM), inactives show at the highest dose activity change, negative = inhibition, actives largely listed as inhibitors; also: % is scaled to controls: 0 for no effect and ±100 for the full control effect; nearly all actives have a fitted effect of over 55% in size
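5-Fluorouridine DNA damage + compound/DMSO, 2,000 cells/well, 16 h, 37 °C/5% CO2. ONE-Glo, 30 min RT, luminescence. Readout = decrease in reporter signal.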
FLuc counter – counter-screen for miR-21 project: firefly luciferase inhibitors or activators | P08659 | Potency, µM (top dose mostly 57.5 µM), without a hit: at the highest dose activity change, negative = inhibition, hits mostly inhibitors | purified FLuc, Km substrates, luminescence inhibition | 6.9% of 360,000 active;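 also: plate controls were vehicle for no effect and reference inhibitor for full effect; nearly all actives have a fitted effect of over 55% in size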
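Purified P. pyralis luciferase (10nM final) with 10uM D-luciferin and 10uM ATP (Km levels) in 50mM Tris acetate pH 7.5, 10mM Mg acetate, 0.01% Tween-20, 0.05% BSA; qHTS 6-point titration, ~60 µM downward; luminescence read.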
ELG1 genotox – genotoxicity induction in ELG1-luciferase HEK293T cells; HEK293T ELG1-luciferase reporter, luminescence, 16 h; 1.3% of 330,000 active; Potency, µM (highest dose often 46 µM), for inactives: at the highest dose activity change, positive = activation, most hits filed as activators; also: % of control where 0% means no effect; nearly all actives have a fitted effect of over 60% in size
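Reporter readout depends on ELG1 protein level, which increases with genetic stress. After 16 hr compound exposure at 37 °C, luciferase activity was quantified using ONE-Glo.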
ELG1 FLuc counter – luciferase inhibition in cell-free luciferin readout for ELG1 hits | Potency, µM (top dose mostly 46.1 µM), without a hit: at the top dose activity change, negative = inhibition, hits mostly inhibitors | AID 624247 | 3% of 350 active | cell-free firefly luciferase luminescence counter-screen, ViewLux | shares compounds with ELG1 repair inh; also: % is scaled to controls: 0 for no effect and ±100 for the full control effect
ELG1-Luc inh – confirmation of human ELG1-dependent DNA repair inhibitors; shares compounds with ELG1 repair inh; HEK293T ELG1-luciferase levels, luminescence; cells co-treated with 5-fluorouridine; Potency, µM (titrated, usually from 46.1 µM), for the others: top-dose activity change, negative = inhibition, hits mostly inhibitors; 68% of 670 active; also: % is scaled to controls: 0 for no effect and ±100 for the full control effect; nearly all actives have a fitted effect of over 55% in size
Target sequence (Q96QE3 whole entry, looked up): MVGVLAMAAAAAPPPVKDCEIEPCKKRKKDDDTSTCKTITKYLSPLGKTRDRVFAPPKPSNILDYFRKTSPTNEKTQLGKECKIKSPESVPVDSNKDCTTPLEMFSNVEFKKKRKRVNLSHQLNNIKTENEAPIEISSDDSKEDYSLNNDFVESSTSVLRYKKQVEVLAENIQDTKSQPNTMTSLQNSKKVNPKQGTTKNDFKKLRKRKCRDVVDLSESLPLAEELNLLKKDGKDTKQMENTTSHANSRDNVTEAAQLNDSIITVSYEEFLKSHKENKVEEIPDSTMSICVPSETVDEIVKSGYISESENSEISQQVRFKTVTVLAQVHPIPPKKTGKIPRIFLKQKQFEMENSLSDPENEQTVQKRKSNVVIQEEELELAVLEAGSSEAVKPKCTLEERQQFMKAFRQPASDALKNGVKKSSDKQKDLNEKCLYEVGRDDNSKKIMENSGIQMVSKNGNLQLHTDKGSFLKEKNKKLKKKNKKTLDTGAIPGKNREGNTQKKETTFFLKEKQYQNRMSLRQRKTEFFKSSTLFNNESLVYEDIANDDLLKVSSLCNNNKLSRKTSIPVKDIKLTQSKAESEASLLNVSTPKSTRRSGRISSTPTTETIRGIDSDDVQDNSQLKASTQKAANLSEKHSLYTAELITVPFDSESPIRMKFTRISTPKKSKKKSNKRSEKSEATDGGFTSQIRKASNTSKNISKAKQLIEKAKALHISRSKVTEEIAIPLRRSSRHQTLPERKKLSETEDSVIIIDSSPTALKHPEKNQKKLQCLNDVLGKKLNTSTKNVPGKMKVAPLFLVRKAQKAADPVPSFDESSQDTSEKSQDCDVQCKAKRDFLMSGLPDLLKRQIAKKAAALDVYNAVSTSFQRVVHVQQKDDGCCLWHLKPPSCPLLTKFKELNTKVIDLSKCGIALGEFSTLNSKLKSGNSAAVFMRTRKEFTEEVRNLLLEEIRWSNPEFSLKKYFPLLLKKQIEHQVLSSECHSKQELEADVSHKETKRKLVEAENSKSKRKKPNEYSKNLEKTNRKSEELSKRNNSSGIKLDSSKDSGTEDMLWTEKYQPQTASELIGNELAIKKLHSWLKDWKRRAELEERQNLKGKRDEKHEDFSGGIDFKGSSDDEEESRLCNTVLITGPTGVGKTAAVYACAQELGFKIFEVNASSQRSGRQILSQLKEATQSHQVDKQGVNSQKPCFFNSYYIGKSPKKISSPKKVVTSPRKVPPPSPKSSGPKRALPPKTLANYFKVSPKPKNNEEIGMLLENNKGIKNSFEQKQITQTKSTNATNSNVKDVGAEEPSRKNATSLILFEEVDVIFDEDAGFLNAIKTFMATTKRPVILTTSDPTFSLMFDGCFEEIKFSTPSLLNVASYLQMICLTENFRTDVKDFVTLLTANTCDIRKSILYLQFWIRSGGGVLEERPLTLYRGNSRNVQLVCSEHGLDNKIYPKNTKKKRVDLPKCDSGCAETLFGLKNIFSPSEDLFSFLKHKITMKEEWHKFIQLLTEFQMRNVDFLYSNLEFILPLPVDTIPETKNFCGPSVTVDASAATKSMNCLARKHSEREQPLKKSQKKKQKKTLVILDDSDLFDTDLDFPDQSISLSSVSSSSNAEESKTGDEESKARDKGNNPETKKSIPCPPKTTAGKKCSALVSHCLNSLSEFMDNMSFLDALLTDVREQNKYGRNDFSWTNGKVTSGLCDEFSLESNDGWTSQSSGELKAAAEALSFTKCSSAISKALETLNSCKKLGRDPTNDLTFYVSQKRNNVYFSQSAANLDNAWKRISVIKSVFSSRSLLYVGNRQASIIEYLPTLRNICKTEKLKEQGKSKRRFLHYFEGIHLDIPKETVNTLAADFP
ELG1 MMS Luc – inhibits ELG1-dependent repair under MMS stimulation in HEK293T cells. shares compounds with ELG1 repair inh. HEK293T luciferase-tagged ELG1 level, MMS stimulated. Potency, µM (highest dose often 46.1 µM), without a hit: at the top dose activity change, negative = inhibition, hits mostly inhibitors. 53% of 670 active; also: % is scaled to controls: 0 for no effect and ±100 for the full control effect; nearly all actives have a fitted effect of over 60% in size
ELG1 5-FU – confirmation of ELG1 repair inhibitors: viability with 5FU; shares compounds with ELG1 repair inh; AID 624250; cell viability with 5-FU, ELG1-dependent repair; Potency, µM (series often up to 46.1 µM), inactives show top-dose activity change, negative = viability loss, usual class: cytotoxic; 670 tested, under 10 active;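 also: ELG1-luc HEK293T cells cotreated with 5-fluorouridine at 10 µM final; viability measured 16 h after compound addition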
ELG1 MMS viab – confirmation of ELG1 repair inhibitors: viability with MMS; shares compounds with ELG1 repair inh; Cell viability with MMS, ELG1-dependent DNA repair; Potency, µM (top dose mostly 46.1 µM), for the others: at the highest dose activity change, negative = viability loss, most hits filed as cytotoxic; 33% of 670 active; AID 624251;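 also: ELG1-luc HEK293T cells co-treated with 10 µM MMS; viability read 16 h after compound addition; % is scaled to controls: 0 for no effect and ±100 for the full control effect; nearly all actives have a fitted effect of over 60% in size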
ELG1 unstim viab – unstimulated viability counter-screen for ELG1 repair hits; 8% of 900 active; Potency, µM (top dose mostly 45.9 µM), for the others: at the top dose activity change, negative = loss of viability, hits mostly cytotoxic; shares compounds with ELG1 repair inh; cell viability counter-screen, unstimulated, luminescence;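 also: compound exposure lasted 16 hours before reading; % is scaled to controls: 0 for no effect and ±100 for the full control effect; nearly all actives have a fitted effect of over 55% in size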
FLuc biochem – counter-screen for ELG1 repair inhibitors: firefly luciferase inhibition. shares compounds with ELG1 repair inh. purified firefly luciferase, luminescence counter-screen. Potency, µM (top dose mostly 57.5 µM), for inactives: at the highest dose activity, negative = inhibition, actives largely listed as inhibitors. 10% of 350 active; also: % is scaled to controls: 0 for no effect and ±100 for the full control effect
* = called active by the depositor; u = inconclusive; x = no result shown; [ ] = another dose, or the depositor's remark. Calls follow the shape of the dose curve; as a rule, active = well fitted curve in the direction sought with a large enough effect; inconclusive = small, poorly fitted or top-dose-only effect, or another doubt; inactive = no such curve, though single readings can be large; an effect the other way counts as inactive or inconclusive. Potency is read from the fitted curve at half-maximal effect.

SMILES	NPC1 prom act	Rab9 promoter act	SMN2 splice up	ELG1 repair inh	FLuc counter	ELG1 genotox	ELG1-Luc inh	ELG1 MMS Luc	ELG1 5-FU	ELG1 MMS viab	ELG1 unstim viab	others
Cc1c(NC(=O)c2cc(-c3cccs3)nc3ccccc23)c(=O)n(-c2ccccc2)n1C	-5%	-5%	-22%	2.9µM*	-3%	-6%	2.8µM*	7.9µM*	3%	u	u	ELG1 FLuc counter=-7%;FLuc biochem=-13%
COc1ccc(CNC(=O)CCSc2nc(-c3ccc4c(c3)OCO4)cc(C(F)(F)F)n2)cc1	5%	2%	-7%	3.3µM*	-3%	7%	7.9µM*	2%	u	-3%	0%
COc1cccc(CNC(=O)CN2CCC(c3nc4ccc(C)cc4[nH]3)CC2)c1	-6%	-2%	3%	1%	u	4%	x	x	x	x	x
COc1ccc(/C=C/c2ccc3ccccc3n2)cc1OC	x	x	x	x	x	x	x	x	x	x	u	ELG1 FLuc counter=36%;FLuc biochem=u
COc1ccc(C2=Nn3c(nnc3-c3ccncc3)SC2)cc1OC	-3%	-5%	10µM*	u	1%	15%	7.9µM*	-17%	u	6%	-6%	ELG1 FLuc counter=32%;FLuc biochem=-2%
COc1cc(NC2c3ccccc3C(=O)N2c2cc(C)ccn2)cc(OC)c1OC (configuration not stated)	0%	9%	-3%	u	-3%	u	x	x	x	x	x
CC(C)[C@H](NC(=O)OC(C)(C)C)c1nnc(SCC(=O)Nc2ccc(Br)cc2)o1	1%	-5%	-13%	5%	-2%	0%	x	x	x	x	x
CCOc1ccc(C(=O)Nc2cc(NC(=O)c3ccc(OCC)c(Cl)c3)cc(C(=O)O)c2)cc1Cl	-4%	-7%	9%	7%	-20%	-1%	x	x	x	x	x
COc1ccc(C(=O)Nc2cnn(Cc3c(F)cccc3Cl)c2)cc1OC	19%	16%	x	u	19µM*	5%	1%	34%	u	10%	5%
COc1ccc(NC(=O)c2cnc(Nc3ccc(C)c(Cl)c3)c3ccccc23)c(OC)c1	x	x	5%	x	-2%	x	x	x	x	x	x
CCC1C/C(=C/c2ccco2)C(=O)/C(=C/c2ccco2)C1 (configuration not stated)	1%	3%	-9%	u	-8%	6%	x	x	x	x	x
O=C(Nc1cccc2cccnc12)c1cccnc1	0%	-6%	19%	20%	-4%	5%	x	x	x	x	x
Cc1ccc(N2CN=c3s/c(=C\c4cccnc4)c(=O)n3C2)cc1	19%	10%	1%	2.3µM*	-13%	-10%	u	u	1%	1%	u	ELG1 FLuc counter=-13%;FLuc biochem=-19%
COc1ccc(N2CCN(C(=O)C3CCN(S(=O)(=O)c4ccc5c(c4)oc(=O)n5C)CC3)CC2)cc1	-3%	1%	x	6%	2%	-2%	x	x	x	x	x
COc1cc(C)c(Br)cc1S(=O)(=O)NCc1ccncc1	-20%	-24%	-45%	1.6µM*	0%	-3%	-7%	3.2µM*	-7%	3.2µM*	u	ELG1 FLuc counter=-6%;FLuc biochem=-1%
COc1cccc(CC(NC(C)=O)C(=O)NC2CCN(c3nc(C)cc(C)c3C#N)CC2)c1OC (configuration not stated)	-1%	-7%	-21%	2.8µM*	-2%	-9%	7.9µM*	2%	u	3%	-4%
CC1CN(C(=O)COC(=O)/C=C/c2cccc([N+](=O)[O-])c2)CC(C)O1 (configuration not stated)	x	x	x	1.5µM*	x	-6%	-17%	u	-5%	u	u
CCC[N+]1(CC#CCC(c2ccccc2)c2ccccc2)CCCCC1	-34%	-44%	x	2.3µM*	1%	-12%	u	2.2µM*	-7%	2.8µM*	u
CNC(=O)NC(=O)CSc1ccc(S(=O)(=O)N(C)C2CCCCC2)cn1	0%	-4%	x	18%	3%	0%	x	x	x	x	x
Cc1ccc(NC(=O)CCc2nnc3ccc(N4CCC(C)CC4)nn23)nc1	-4%	-7%	x	2.9µM*	0%	5%	4.4µM*	29%	u	0%	u
CCCCn1c(SCC(=O)Nc2nnc(CC)s2)nc2c1c(=O)n(C)c(=O)n2C	-9%	-12%	-40%	2.5µM*	4%	-18%	u	11%	-14%	u	u
CC1(C)Cc2nc3sc4c(N(CCO)CCO)ncnc4c3cc2CO1	6%	11%	19%	0%	u	u	x	x	x	x	x
CCOc1nc2cccc(C(=O)OC(C)OC(=O)OC3CCCCC3)c2n1Cc1ccc(-c2ccccc2-c2nn[nH]n2)cc1 (configuration not stated)	x	x	9%	x	x	x	x	x	x	x	x
COc1ccc(/C=C/c2cnc3ccccc3n2)cc1OC	x	x	x	x	x	x	x	x	x	x	-4%	ELG1 FLuc counter=-8%;FLuc biochem=0.21µM*
O=C(Nc1cc(Br)ccc1O)c1cnn2c(C(F)F)cc(C3CC3)nc12	-2%	12%	-5%	2.3µM*	1%	-6%	1µM*	15%	u	-3%	u
Nc1ccccc1SCC(=O)Nc1nccs1	-7%	-2%	x	18%	-1%	-3%	x	x	x	x	x
